In PubChem BioAssay AID1906 (The Scripps Research Institute Molecular Screening Center, 2009):
The whole screen tested about 300,000 compounds, of which about 1,500 (0.5%) were called active. The list comes from a sample in which actives are over-represented; it also holds similar structures and randomly drawn compounds. Values without a mark were called inactive.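 The calls were made as follows: active = inhibition above the mean of all tested compounds plus 3 SD, set per screening campaign (cut at about 17% in these data); inactive = the rest.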

System: cathepsin L1 (Fasciola hepatica)
Assay: CTSL1 protease inhibition, fluke enzyme – biochemical, QFRET, fluorogenic peptide substrate, counter-screen for PFM18AAP inhibitor project, primary screen (AID 1906);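 also: 0% = plate median of test compound wells and 100% = 1 µM Z-Phe-Ala-diazomethylketone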
Conditions: recombinant F. hepatica cathepsin L1, Z-Leu-Arg-MCA fluorescence; at 5.96 µM; hits give high values

| Structure (SMILES) | inhibition |
| --- | --- |
| CCOc1cc(/C=C/c2nc3ccccc3c(=O)[nH]2)cc(Br)c1OC | 4.32% |
| COc1cccc(-c2cc3nc4c(c(N5CCC6(CC5)OCCO6)n3n2)CCCC4)c1 | 1.28% |
| C=CCn1c(SCc2csc(C)n2)nc2scc(-c3ccc(C)o3)c2c1=O | 1.45% |
| O=C(NCc1ccco1)c1nc(-c2ccccc2)n(-c2ccccc2)n1 | -1.81% |
| CCOC(=O)c1sc(NC(=O)CCN2CCOCC2)c(C(=O)OCC)c1C | 4.35% |
| CC1CCN(S(=O)(=O)c2ccc3ncn(CC(=O)N(C)C4CCCCC4)c(=O)c3c2)CC1 | 1.81% |
| O=c1[nH]c(/C=C/c2cccc(Br)c2)nc2ccccc12 | 49.9% (active) |
| CCC(NC(=O)c1ccccc1NC(=O)c1ccccc1)C(=O)NNC(=O)CSc1nc2ccccc2o1 (configuration not stated) | 31.7% (active) |
| Cc1ccc(O/C=C2\OC(=O)c3ccccc32)cc1 | 2.38% |
| CCCCCCCNC(=O)C1(CC2CC(c3cccc(Br)c3)=NO2)CCN(C(=O)c2cc(OCC)c(OCC)c(OCC)c2)CC1 (configuration not stated) | 30% (active) |
| CCc1ccccc1NC(=O)CSc1nnc(CCNC(=O)OC(C)(C)C)o1 | -11.2% |
| O=C(Cc1ccccc1Cl)N1CCOCC1 | -0.12% |
| COc1ccccc1C(=O)Nc1ccc(OCc2nnc3c4ccccc4c(C)nn23)cc1 | -0.1% |
| CC(C)(O)C(=O)NN(C(=O)c1ccccc1)c1cccc(Br)c1 | -2.56% |
| COc1ccc(N2CCN(C(C)=C3C(=O)c4ccccc4C3=O)CC2)cc1 | 0.37% |
| CC(C)Cc1nnc(NC(=O)CCC(=O)Nc2ccc3cn[nH]c3c2)s1 | -6.53% |
| CCOC(=O)/C(=N\Nc1ccccc1Cl)N(C)C1CCS(=O)(=O)C1 (configuration not stated) | -2.25% |
| COc1ccc(C2=NS(=O)(=O)N(C)C(C(=O)NC(C)c3ccccc3)=C2)cc1 (configuration not stated) | 11.2% |
| N#Cc1c(N2CCCCC2)nc(N)c2c(N)nc(SCC(=O)O)cc12 | 1.83% |
| COc1ccc(CNC(=O)C2(CC3CC(c4ccccc4)=NO3)CCN(C(=O)c3cccc(O)c3)CC2)cc1 (configuration not stated) | -1.66% |
| CCc1cccc(NC(=O)CCC(=O)O)c1 | -3% |
| CNc1nc(SC)nc(N(C#N)CC(=O)OC)n1 | 42.3% (active) |
| O=C(NC(=S)NC1CCS(=O)(=O)C1)c1cccc([N+](=O)[O-])c1 (configuration not stated) | -1.84% |
| CN(C)C(CNC(=O)c1cccc(C#N)c1)c1ccco1 (configuration not stated) | 22.2% (active) |
| Cc1ccc(N(NC(=O)C(C)(C)O)C(=O)c2ccccc2)cc1C | 1.52% |
| CC(C)C(=O)Nc1c(O)c2ccccc2[nH]c1=O | -1.29% |
| CCOC(=O)c1c(NC(=O)CCl)sc(C(=O)N(CC)CC)c1C | 41.2% (active) |
